Assay results published in PubChem BioAssay (EPA / NIEHS).
Inconclusive results are not listed. More than one record can exist for a structure, and the calls need not agree. The source made the active and inactive calls. The calls were made as follows, unless noted: active = hit-call score of the fitted dose curve at least 0.9, where 1 is the maximum; inactive = score below 0.9.

Columns and labels:
[1] = biological target: human Vitamin D Receptor (VDR), VDR (gene 7421) (UniProt P11473); experiment: ATG_VDR_TRANS: Attagene TRANS-FACTORIAL HepG2 Assay for human Vitamin D Receptor (VDR) (AID 2283022; active = hit-call score of the fitted dose curve at least 0.9, where 1 is the maximum)
Outline: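 HepG2 cells were transiently transfected with multiple GAL4-UAS reporter units, so signal reflects exogenous chimeric receptor-Gal4 activity. After 24 h compound exposure, reporter mRNA was measured by RT-PCR, fluorescent labelling and capillary electrophoresis, fitted for gain of signal versus DMSO.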

[2] = BSK_3C_SRB: Viability Assessment in the BioMAP Diversity Plus: 3C Assay (AID 2283023); conditions: primary human endothelial cells (HUVEC);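 also: fitted both ways against DMSO so a hit may be signal rise or drop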
Outline: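 Primary human umbilical vein endothelial cells in the 3C system were read 24 h after compound dosing. Total protein was stained with 0.1% sulforhodamine B after 10% TCA fixation and read at 560 nm, with bidirectional fitting against DMSO as baseline.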

[3] = read-out: Matrix Metallopeptidase 1 (MMP1), MMP1 (gene 4312); experiment: BSK_BE3C_MMP1: BioMAP Diversity Plus: BE3C Assay for Matrix Metallopeptidase 1 (MMP1) Biomarker Activity (AID 2283024); conditions: primary human bronchial epithelial cells; actives raise or lower the signal
Outline: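 Human primary bronchial epithelial cells (BE3C system) dosed for 24 h; MMP-1 quantified by ELISA. Bidirectional fit against DMSO; cytotoxicity tracked in parallel cultures by SRB total-protein staining.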

[4] = BSK_3C_Vis: BioMAP Diversity Plus: 3C Assay for Morphology Visualization (AID 2283025); conditions: primary human endothelial cells (HUVEC);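 also: fitted both ways so gain or loss versus DMSO counts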;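 as to AC50: light microscopy image of cell morphology used as background control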
Outline: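 Human umbilical vein endothelial cell morphology was inspected by light microscopy 24 h after chemical dosing; scored bidirectionally relative to DMSO.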

[5] = read-out: Pselectin, SELP (gene 6403); experiment: BSK_4H_Pselectin: BioMAP Diversity Plus: 4H Assay for Pselectin Biomarker Activity (AID 2283026); conditions: primary human endothelial cells (HUVEC); actives raise or lower the signal
Outline: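 Primary human umbilical vein endothelial cells were treated 24 h, and cell-surface P-selectin was then quantified by ELISA. Bidirectional fit versus DMSO; cytotoxicity checked in parallel cultures by SRB total-protein staining.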

[6] = BSK_4H_SRB: Viability Assessment in the BioMAP Diversity Plus: 4H Assay (AID 2283027); conditions: primary human endothelial cells (HUVEC);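 as to AC50: curves fitted both ways versus DMSO so AC50 may be loss or gain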
Outline: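 Absorbance at 560 nm of SRB-stained total protein served as the viability read-out in confluent primary human umbilical vein endothelium 24 h after chemical treatment. Curves were fitted bidirectionally against DMSO as negative control.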

[7] = BSK_BE3C_SRB: Viability Assessment in the BioMAP Diversity Plus: BE3C Assay (AID 2283028); conditions: primary human bronchial epithelial cells;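 as to AC50: fitted both ways so AC50 may mark signal gain or loss versus DMSO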
Outline: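 Human primary bronchial epithelial cells were exposed to test chemicals for 24 h. Total protein in parallel cultures was then measured by staining with 0.1% sulforhodamine B after 10% TCA fixation, with absorbance read at 560 nm. Activity was fitted bidirectionally against DMSO.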

[8] = read-out: Urokinase-type plasminogen activator receptor (uPAR), PLAUR (gene 5329); experiment: BSK_4H_uPAR: BioMAP Diversity Plus: 4H Assay for Urokinase-type plasminogen activator receptor (uPAR) Biomarker Activity (AID 2283030); conditions: primary human endothelial cells (HUVEC); actives raise or lower the signal
Outline: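 Primary human umbilical vein endothelial cells were exposed to chemical for 24 h before cell-surface uPAR was quantified by ELISA. Activity was fitted bidirectionally against the DMSO negative control baseline.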

[9] = read-out: Vascular endothelial growth factor receptor 2 (Homo sapiens) (UniProt P35968); experiment: BSK_4H_VEGFRII: BioMAP Diversity Plus: 4H Assay for Vascular endothelial growth factor receptor 2 (VEGFR2) Biomarker Activity (AID 2283031); conditions: primary human endothelial cells (HUVEC); actives raise or lower the signal
Outline: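 Primary human umbilical vein endothelial cells in the BioMAP 4H system were dosed with test chemical, and 24 h later VEGFRII was measured by ELISA. Activity was fitted bidirectionally against DMSO as negative control and baseline.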

[10] = read-out: Human Leukocyte Antigen - DR isotype (HLADR), HLA-DRA (gene 3122); experiment: BSK_BE3C_HLADR: BioMAP Diversity Plus: BE3C Assay for Human Leukocyte Antigen - DR isotype (HLADR) Biomarker Activity (AID 2283032); conditions: primary human bronchial epithelial cells; actives raise or lower the signal
Outline: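 Human primary bronchial epithelial cells (BE3C system) exposed to compound for 24 hours; cell-surface HLA-DR measured by ELISA, fitted bidirectionally relative to DMSO. Total protein by SRB in parallel cultures tracked cytotoxicity.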

[11] = read-out: Vascular cell adhesion molecule 1 (VCAM1), VCAM1 (gene 7412); experiment: BSK_4H_VCAM1: BioMAP Diversity Plus: 4H Assay for Vascular cell adhesion molecule 1 (VCAM1) Biomarker Activity (AID 2283033); conditions: primary human endothelial cells (HUVEC); actives raise or lower the signal
Outline: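 Primary human umbilical vein endothelial cells, 4H stimulation system, treated for 24 h; cell-surface VCAM-1 quantified by ELISA. Bidirectional fitting against DMSO; cytotoxicity tracked by SRB total-protein staining in parallel cultures.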

[12] = read-out: Interferon-gamma inducible Protein 10 (IP10), CXCL10 (gene 3627); experiment: BSK_BE3C_IP10: BioMAP Diversity Plus: BE3C Assay for Interferon-gamma inducible Protein 10 (IP10) Biomarker Activity (AID 2283034); conditions: primary human bronchial epithelial cells; actives raise or lower the signal
Outline: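 Primary human bronchial epithelial cells, with IP-10 measured by ELISA 24 hours after chemical dosing. Bidirectional fit against DMSO; cytotoxicity checked by SRB total protein staining in parallel cultures.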

[13] = read-out: Monokine induced gamma interferon (MIG), CXCL9 (gene 4283); experiment: BSK_BE3C_MIG: BioMAP Diversity Plus: BE3C Assay for Monokine induced gamma interferon (MIG) Biomarker Activity (AID 2283035); conditions: primary human bronchial epithelial cells; actives raise or lower the signal
Outline: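 MIG level was determined by ELISA after 24 h chemical treatment of primary human bronchial epithelial cells. Values were fitted bidirectionally with DMSO as the negative control and activity baseline.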

[14] = read-out: Transforming growth factor beta 1 (TGFb1), TGFB1 (gene 7040); experiment: BSK_BE3C_TGFb1: BioMAP Diversity Plus: BE3C Assay for Transforming growth factor beta 1 (TGFb1) Biomarker Activity (AID 2283036); conditions: primary human bronchial epithelial cells; actives raise or lower the signal
Outline: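 Primary human bronchial epithelial cells dosed with chemical; TGF-b1 measured by ELISA 24 h after dosing. Bidirectional curve fitting against DMSO negative control; SRB total-protein staining in parallel cultures gauged cytotoxicity.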

[15] = read-out: Plasminogen activator inhibitor-1 (PAI1), SERPINE1 (gene 5054); experiment: BSK_BE3C_PAI1: BioMAP Diversity Plus: BE3C Assay for Plasminogen activator inhibitor-1 (PAI1) Biomarker Activity (AID 2283037); conditions: primary human bronchial epithelial cells; actives raise or lower the signal
Outline: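 Primary human bronchial epithelial cells (BE3C system) exposed 24 h; PAI-1 quantified by ELISA. Parallel sulforhodamine B staining of total protein flags cytotoxicity. Bidirectional fit versus DMSO.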

[16] = read-out: urokinase plasminogen activator (uPA), PLAU (gene 5328); experiment: BSK_BE3C_uPA: BioMAP Diversity Plus: BE3C Assay for urokinase plasminogen activator (uPA) Biomarker Activity (AID 2283038); conditions: primary human bronchial epithelial cells; actives raise or lower the signal
Outline: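 Human primary bronchial epithelial cells were exposed to chemical for 24 h, then uPA levels were measured by ELISA. Responses were fitted bidirectionally against DMSO as negative control and baseline. Parallel SRB staining of total protein gauged overt cytotoxicity.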

[17] = read-out: Interleukin-6 (IL6), IL6 (gene 3569); experiment: BSK_CASM3C_IL6: BioMAP Diversity Plus: CASM3C Assay for Interleukin-6 (IL6) Biomarker Activity for (AID 2283040); conditions: primary human coronary artery smooth muscle cells; actives raise or lower the signal
[18] = read-out: Tissue plasminogen activator (tPA), PLAT (gene 5327); experiment: BSK_BE3C_tPA: BioMAP Diversity Plus: BE3C Assay for Tissue plasminogen activator (tPA) Biomarker Activity (AID 2283041); conditions: primary human bronchial epithelial cells; actives raise or lower the signal
Outline: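 Primary human bronchial epithelial cells in the BE3C system, exposed to compound for 24 h. tPA was quantified by ELISA; DMSO served as baseline, with gain or loss of signal fitted. Cytotoxicity checked in parallel cultures by SRB total-protein staining.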

[19] = read-out: Urokinase-type plasminogen activator receptor (uPAR), PLAUR (gene 5329); experiment: BSK_BE3C_uPAR: BioMAP Diversity Plus: BE3C Assay for Urokinase-type plasminogen activator receptor (uPAR) Biomarker Activity (AID 2283039); conditions: primary human bronchial epithelial cells; actives raise or lower the signal;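 also: cells exposed to compound for one day before measurement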
Outline: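 Primary human bronchial epithelial cells dosed for 24 h; uPAR quantified by ELISA with bidirectional fitting against DMSO. Overt cytotoxicity assessed in parallel cultures by SRB total-protein staining (0.1% SRB, 560 nm).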

[20] = read-out: Thrombomodulin, THBD (gene 7056); experiment: BSK_3C_Thrombomodulin: BioMAP Diversity Plus: 3C Assay for Thrombomodulin Biomarker Activity (AID 2283029); conditions: primary human endothelial cells (HUVEC); actives raise or lower the signal
Outline: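 Human umbilical vein endothelial cells were exposed to chemicals for 24 h; cell-surface thrombomodulin quantified by ELISA, with bidirectional fitting against DMSO baseline.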

Measured: AC50

human Vitamin D Receptor (VDR), VDR (gene 7421), sequence (P11473 whole entry, looked up, the tested form may be a part): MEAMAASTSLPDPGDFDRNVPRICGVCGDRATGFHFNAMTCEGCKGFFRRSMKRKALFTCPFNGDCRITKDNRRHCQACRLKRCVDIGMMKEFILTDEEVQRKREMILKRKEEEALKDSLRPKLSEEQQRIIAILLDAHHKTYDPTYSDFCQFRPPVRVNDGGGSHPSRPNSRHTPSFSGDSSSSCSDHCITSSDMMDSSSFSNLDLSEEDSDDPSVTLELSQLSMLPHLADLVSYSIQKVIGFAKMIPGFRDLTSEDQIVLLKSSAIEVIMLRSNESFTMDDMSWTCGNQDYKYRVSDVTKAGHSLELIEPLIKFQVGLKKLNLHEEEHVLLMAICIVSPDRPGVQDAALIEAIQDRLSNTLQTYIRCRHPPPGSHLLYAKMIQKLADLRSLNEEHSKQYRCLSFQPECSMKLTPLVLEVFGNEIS

CC1CCC(C(C)CS)CC1S (stereo unspecified)
active: [2] 20 µM | [3] 36.6 µM | [4] 37.1 µM | [5] 23.9 µM | [6] 30.9 µM | [7] 29.9 µM | [8] 36.4 µM | [10] 20 µM | [11] 29.1 µM | [12] 30.7 µM | [13] 35.4 µM | [17] 33.5 µM
inactive: [1] | [9] | [14] | [15] | [16] | [18]

OCCOCCOCCOCCO
inactive: [1]

CC(=O)OCCOC(C)=O
inactive: [1]

Cc1c(Cl)c(=O)oc2cc(O)ccc12
inactive: [1]

O=C(O)c1ccc([N+](=O)[O-])cc1
not listed: [20]
inactive: all other assays above

CCCCO
inactive: [1]

CC(=O)Nc1ccccc1O
not listed: [19] | [20]
inactive: all other assays above

Nc1cc([N+](=O)[O-])ccc1O
inactive: [1] | [2] | [3] | [5] | [6] | [7] | [8] | [9] | [10] | [11] | [12] | [13] | [15] | [16] | [17] | [18]
active: [3] 0.15 µM | [15] 11.8 µM

CC(=O)/C=C/C1=C(C)CCCC1(C)C
not listed: [20]
inactive: all other assays above

CCC(C)CCCC(C)(C)O (stereo unspecified)
inactive: [1]

O=C(O)c1cn(C2CC2)c2cc(N3CCNCC3)c(F)cc2c1=O
not listed: [1] | [19]
inactive: all other assays above

Cc1ccc(O)c(C(C)(C)C)c1
inactive: [9] | [14] | [15] | [18]
active: [2] 25 µM | [3] 28.3 µM | [4] 13.4 µM | [5] 34.3 µM | [6] 33.5 µM | [7] 31.9 µM | [8] 28.2 µM | [10] 30.5 µM | [11] 30.5 µM | [12] 36.8 µM | [13] 35 µM | [16] 31.6 µM | [17] 10.6 µM

O=[N+]([O-])c1cc(C(F)(F)F)ccc1Cl
not listed: [1] | [19] | [20]
inactive: all other assays above

CCn1c2ccccc2c2cc(N)ccc21
active: [4] 8.8 µM | [5] 1.23 µM | [8] 0.152 µM | [10] 2.24 µM | [15] 3.97 µM | [18] 3.97 µM
not listed: [1] | [19] | [20]
inactive: all other assays above

OC1OC[C@@H](O)[C@H](O)[C@H]1O (stereo partly specified)
not listed: [1] | [4] | [14] | [19] | [20]
inactive: all other assays above

CCCCCCCCCC=O
active: [10] 20 µM | [12] 20 µM
not listed: [1] | [19]
inactive: all other assays above

N#Cc1ccc(CC(=NNC(=O)Nc2ccc(OC(F)(F)F)cc2)c2cccc(C(F)(F)F)c2)cc1
not listed: [1] | [19] | [20]
inactive: all other assays above
